This is an account of results in PubChem BioAssay (NCATS).

The target of assay [1] is Lysosomal acid glucosylceramidase (Homo sapiens) (UniProt P04062). Kind of assay: Glucocerebrosidase-p2 (AID 348; in the data active = potency below about 10 µM; note: potency is the fitted concentration of half-maximal effect). Particulars: purified GBA, blue fluorogenic substrate, 40 min. In short, it runs like this:
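Normal human glucocerebrosidase (0.2 nM) with blue fluorogenic substrate (80 uM final) in citrate/phosphate pH 5.9 with 10mM sodium taurocholate, 0.01% tween-20; 40 min RT, NaOH/glycine stop; fluorescence Ex 365/Em 440; AC50 from a titration from 0.6 nM upwards.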

Assay [2] can be described thus: AP1 Signaling Pathway (AID 357).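 Note: ME-180 reporter cells stimulated with EGF at its EC50 level; % is set by controls: 0 for no effect and ±100 for the full control effect.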 Particulars: ME-180 AP-1-bla reporter, EGF-induced, beta-lactamase ratio, 5 h. In short, it runs like this:
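AP-1-bla ME-180 cells, Opti-MEM + 0.5% dialyzed FBS, plated overnight 37 °C. Cpd titration + EC50 EGF, 5 h 37 °C. CCF4 2.5 h RT; ex 405, em 460/530 ratio → %activity, AC50.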

Assay [3] concerns the target Cytochrome P450 1A2 (Homo sapiens) (UniProt P05177). Kind of assay: p450-cyp1a2 (AID 410; calls by dose curve; note: potency is the fitted concentration of half-maximal effect;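 for activity change, negative = inhibition: -100% = full effect of reference inhibitor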). In short, it runs like this:
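O-Demethylation of luciferin 6' methyl ether by human CYP1A2 is monitored as luciferase luminescence. Substrate sits at Km (100uM); enzyme is 20nM. Values are scaled to 57 uM furafylline as maximal inhibition.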

Assay [4] can be described thus: NFAT Signaling Pathway (AID 444).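 Note: carbachol stimulus at about its EC50 of 1 µM final; % is set by controls: 0 for no effect and ±100 for the full control effect.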 Particulars: Jurkat NFAT-bla M1, carbachol, beta-lactamase ratio, 5 h; at 7.69 µM (top of the series) unless noted. In outline: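 Read-out: CCF4 FRET ratio (460 nm/530 nm) after 1 h RT dye loading, used for %activity and AC50 from titration series. Cells: Jurkat NFAT-β-lactamase/M1 line, treated with compound plus 1 uM carbachol for 5 h, 37 °C.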

Assay [5] is described as follows: Stat Signaling Pathway (AID 446).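 Note: ME-180 cervical cancer cells given 40 pM IL-6 alongside compound; SIE-controlled beta-lactamase reporter measured as 460/530 nm FRET emission ratio; % is set by controls: 0 for no effect and ±100 for the full control effect.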 Particulars: ME-180 (cervical carcinoma) SIE beta-lactamase reporter, IL-6 stimulated, 5 h. In short, it runs like this: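 FRET read-out (405 nm excitation, 460/530 nm emission) of a beta-lactamase reporter under a STAT-inducible element in ME-180 cervical carcinoma cells. Cells with compound receive 40 pM IL-6 for 5 h. Values are normalised to AC90 stimulation and AC90 JAK-inhibitor controls.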

For assay [6], the target named is Glucocorticoid receptor (Homo sapiens) (UniProt P04150). Kind of assay: GR-GFP Redistribution (AID 450;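 active = compounds whose dose series gives a full or clear partial fitted curve of increased nuclear translocation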; note: potency is the fitted concentration of half-maximal effect). Particulars: U2OS GR-GFP nuclear translocation, laser cytometry, 2 h.
For assay [7] the target is unchanged. Kind of assay: GR-EFC Redistribution (AID 451; calls by dose curve; note: potency is the fitted concentration of half-maximal effect). The settings on record: CHO-K1 GR-EFC translocation, beta-gal luminescence, 2 h. In short, it runs like this: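 Translocation of GR-ED fusion to nuclear EA restores b-gal, read by luminescence after 1 h room-temperature detection. Engineered CHO-K1 biosensor cells, 1,000/well, exposed 2 h at 37 C to titrations up to 46 uM final.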

The target in assay [8] is Mitogen-activated protein kinase 10 (Mus musculus) (UniProt Q61831). Kind of assay: JNK3 AlphaScreen Assay (AID 530).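 Note: kinase came from lysate of stimulated human HepG2 cells; signal reports phosphorylation of biotinylated GST-cJun 1-79 at Ser73 with 10 µM ATP; % is set by controls: 0 for no effect and ±100 for the full control effect.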 In short, it runs like this: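 qHTS titrations with 15 min compound pre-incubation before adding ATP (10 uM final). Read-out: AlphaScreen of Ser73-phosphorylated biotin-GST-cJun using HepG2 lysate JNK3 activated by IL-1β and TNFα.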
Assay [9] has as its target Cytochrome P450 3A4 (Homo sapiens) (UniProt P08684). Kind of assay: qHTS Assay for Inhibitors and Substrates of Cytochrome P450 3A4 (AID 884; active = well fitted curve in the direction sought with a large enough effect; an effect the other way counts as inactive or inconclusive; note: potency is the fitted concentration of half-maximal effect; nearly all actives have a fitted effect of over 50% in size). In outline: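 Luminescent readout of luciferin produced by CYP3A4 (20 nM) dealkylation of Luciferin-PPXE, 25 uM (its KM). NADPH-driven reaction ran 60 min at RT after 10 min compound preincubation; data scaled to 57 uM ketoconazole as 100% inhibition.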

Assay [10] has the same target. Kind of assay: qHTS Assay for Activators of Cytochrome P450 3A4 (AID 885; active = well fitted curve in the direction sought with a large enough effect; an effect the other way counts as inactive or inconclusive; note: nearly all actives have a fitted effect of over 65% in size). In outline:
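Luminescent readout of luciferin formed from 25 uM Luciferin-PPXE (KM level) by 20 nM CYP3A4 in 200 mM KPO4, with 60 min NADPH-driven reaction at room temperature after 10 min compound exposure. Ketoconazole (57 uM) defined 100% inhibition.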

In assay [11] the target is Cytochrome P450 2D6 (Homo sapiens) (UniProt P10635). Kind of assay: qHTS Assay for Inhibitors and Substrates of Cytochrome P450 2D6 (AID 891; active = well fitted curve in the direction sought with a large enough effect; an effect the other way counts as inactive or inconclusive; note: nearly all actives have a fitted effect of over 60% in size; note: potency is the fitted concentration of half-maximal effect). In outline: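 Luminescent read-out of luciferin formed by 5 nM human CYP2D6 demethylating 30 uM Luciferin-ME EGE (Km level) over 60 min at room temperature after NADPH regeneration addition. Data normalized to full inhibition by 1.43 uM quinidine.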

Assay [12] in a line: Confirmation and Secondary Assay for Modulators of Hemoglobin Beta Chain Splicing at IVS2 654 locus (AID 910; active = well fitted curve in the direction sought with a large enough effect; an effect the other way counts as inactive or inconclusive;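 note: HeLa cells stably carrying EGFP split by mutant beta-globin IVS2-654 intron; per-well total GFP intensity by laser scanning cytometry after 2-day treatment; % of control where 0% means no effect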). In short, it runs like this:
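Readout: per-well total peak green fluorescence (488 nm ex, 500–520 nm em) from objects 5–250 µm, reflecting correct splicing of an EGFP-654 reporter. Compounds were applied for 2 days at 37 °C to overnight-plated HeLa EGFP-654 cells; controls were DMSO and 500 nM IVS2-654 PNA.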

A short description of assay [13]: Confirmation and Secondary Assay for Modulators of Hemoglobin Beta Chain Splicing at IVS2 705 locus (AID 930; active = well fitted curve in the direction sought with a large enough effect; an effect the other way counts as inactive or inconclusive;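 note: HeLa cells stably expressing the EGFP-705 splicing reporter; GFP fluorescence per well restored by corrected splicing of the IVS2-705 intron in EGFP; % of control where 0% means no effect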). In short, it runs like this: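 First, HeLa EGFP-705 cells are seeded at 500/well in Optimem with 2% FCS and left overnight. Next, compound or DMSO is added for 2 days. Finally wells are laser-scanned and total peak GFP intensity scored.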
In assay [14] the target is Ubiquitin carboxyl-terminal hydrolase 1 (Homo sapiens) (UniProt O94782). Kind of assay: Inhibitors of USP1/UAF1: Pilot qHTS (AID 504865; active = well fitted curve in the direction sought with a large enough effect; an effect the other way counts as inactive or inconclusive; note: nearly all actives have a fitted effect of over 35% in size; note: potency is the fitted concentration of half-maximal effect). In short, it runs like this:
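Deubiquitinase activity followed as kinetic rhodamine fluorescence release from 150 nM Ub-Rho. 1 nM USP1/UAF1 with compound, after 15 min room-temperature preincubation, in HEPES pH 7.8 buffer containing TCEP, EDTA, BSA and Tween-20.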

For assay [15], the target named is Fructose-bisphosphate aldolase A (Oryctolagus cuniculus) (UniProt P00883). Kind of assay: qHTS Assay for Inhibitors of Fructose-1,6-bisphosphate Aldolase from Giardia Lamblia: Rabbit FBPA Selectivity (AID 2794; active = well fitted curve in the direction sought with a large enough effect; an effect the other way counts as inactive or inconclusive; note: % is set by controls: 0 for no effect and ±100 for the full control effect; nearly all actives have a fitted effect of over 60% in size). In outline: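 To triage Class I aldolase inhibitors, rabbit FBPA activity is followed through a glyceraldehyde-3-phosphate-linked enzyme cascade feeding AmpLite Red. Compounds (up to 57.5 uM final) sit 10 min with coupling enzymes before substrate; fluorescence is read 20 min later.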

The nature of assay [16]: qHTS Assay for Inhibitors of Fructose-1,6-bisphosphate Aldolase from Giardia Lamblia: Coupling assay counterscreen confirmation (AID 2795; active = well fitted curve in the direction sought with a large enough effect; an effect the other way counts as inactive or inconclusive; note: % is set by controls: 0 for no effect and ±100 for the full control effect; nearly all actives have a fitted effect of over 55% in size). In outline: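 Counterscreen, no aldolase: coupling enzyme reagent + cpd (up to 57.5 uM final), 10 min RT; add substrate + coupling system + AmpLite Red, 20 min RT; fluorescence ex 525/em 598 nm.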
Assay [17] deals with Tumor susceptibility gene 101 protein (Homo sapiens) (UniProt Q99816). Kind of assay: qHTS Assay for Iinhibitors of HIV-1 Budding by Blocking the Interaction of PTAP/TSG101: Hit Validation (AID 651600; active = well fitted curve in the direction sought with a large enough effect; an effect the other way counts as inactive or inconclusive; note: % is set by controls: 0 for no effect and ±100 for the full control effect; nearly all actives have a fitted effect of over 70% in size). In outline: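 FITC-PTAP peptide (50 nM final) binding to Tsg101 binding domain (10 uM final) was measured by polarization after 20 min at r.t. with compounds, in 10 mM HEPES pH 7.5 buffer with 0.15 M NaCl and 0.01% Tween 20.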

The target in assay [18] is 3',5'-cyclic-AMP phosphodiesterase 4B (Homo sapiens) (UniProt Q07343). Kind of assay: qHTS Assay for Inhibitors of PDE-IV (AID 607; active = well fitted activation curve with a large enough effect in the main read-out, with a control signal flat, not every such curve was filed as active; note: % of control where 0% means no effect). In outline:
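Cell-based read-out of cAMP via a modified cyclic nucleotide-gated channel and membrane potential dye (535/590 nm) in HEK293 cells expressing PDE4 endogenously. Compounds tested up to 22.9 uM final; 100 uM RO 20-1724 reference.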

Assay [19] deals with Cytochrome P450 2C9 (Homo sapiens) (UniProt P11712). Kind of assay: qHTS Assay for Inhibitors and Substrates of Cytochrome P450 2C9 (AID 883; active = well fitted curve in the direction sought with a large enough effect; an effect the other way counts as inactive or inconclusive; note: % is set by controls: 0 for no effect and ±100 for the full control effect; nearly all actives have a fitted effect of over 60% in size). In outline:
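Inhibition of CYP2C9 is scored as loss of luminescence, with 57uM sulphaphenazole defining 100% inhibition. Substrate Luciferin-H is used at 100uM, equal to its KM; enzyme at 10nM in 25mM KPO4, 60 min at 37C with NADPH regeneration.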

For assay [20], the target named is Cytochrome P450 2C19 (Homo sapiens) (UniProt P33261). Kind of assay: qHTS Assay for Inhibitors and Substrates of Cytochrome P450 2C19 (AID 899; active = well fitted curve in the direction sought with a large enough effect; an effect the other way counts as inactive or inconclusive; note: % is set by controls: 0 for no effect and ±100 for the full control effect; nearly all actives have a fitted effect of over 60% in size). In outline:
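5nM enzyme + 10uM Luciferin-H EGE (=KM), 50mM KPO4; cpd pin-transferred, 10 min 37C; NADPH regen, 60 min 37C; stopped w/ luciferin detection reagent, 20 min; luminescence. Normalized to 57uM ketoconazole (AC100).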

The mark [21] stands for this setting: at 7.69 µM (top of the series) unless noted.

Values joined by “and” are separate entries in the source; they are usually repeats but may differ in a detail not shown here. Identical values can stand only once. A number with no mark means an inactive call. Results filed as inconclusive are left out. The list shows a part of the results. Active and inactive are the calls of the source. Unless noted, calls come from the whole dose curve; as a rule, active = well fitted curve in either direction with a large enough effect (not every such curve was filed as active); inconclusive = small, poorly fitted or top-dose-only effect, or another doubt; inactive = flat fitted curve, though single readings scatter.

Sequence of Cytochrome P450 3A4 (Homo sapiens) (P08684 whole entry, looked up): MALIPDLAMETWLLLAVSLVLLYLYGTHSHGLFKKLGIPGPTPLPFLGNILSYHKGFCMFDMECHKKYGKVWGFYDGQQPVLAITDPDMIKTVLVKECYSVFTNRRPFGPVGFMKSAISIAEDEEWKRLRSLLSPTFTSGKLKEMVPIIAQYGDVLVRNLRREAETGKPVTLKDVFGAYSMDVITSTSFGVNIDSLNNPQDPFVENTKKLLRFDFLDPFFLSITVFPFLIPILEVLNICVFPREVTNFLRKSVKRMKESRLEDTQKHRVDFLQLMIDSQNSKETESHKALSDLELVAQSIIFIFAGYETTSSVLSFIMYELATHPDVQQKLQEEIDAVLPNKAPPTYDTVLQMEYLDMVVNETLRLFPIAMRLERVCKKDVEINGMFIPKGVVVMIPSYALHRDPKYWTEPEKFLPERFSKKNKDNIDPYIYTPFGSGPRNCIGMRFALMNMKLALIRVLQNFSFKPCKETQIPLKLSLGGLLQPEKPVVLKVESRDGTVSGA
Sequence of Cytochrome P450 1A2 (Homo sapiens) (P05177 whole entry, looked up): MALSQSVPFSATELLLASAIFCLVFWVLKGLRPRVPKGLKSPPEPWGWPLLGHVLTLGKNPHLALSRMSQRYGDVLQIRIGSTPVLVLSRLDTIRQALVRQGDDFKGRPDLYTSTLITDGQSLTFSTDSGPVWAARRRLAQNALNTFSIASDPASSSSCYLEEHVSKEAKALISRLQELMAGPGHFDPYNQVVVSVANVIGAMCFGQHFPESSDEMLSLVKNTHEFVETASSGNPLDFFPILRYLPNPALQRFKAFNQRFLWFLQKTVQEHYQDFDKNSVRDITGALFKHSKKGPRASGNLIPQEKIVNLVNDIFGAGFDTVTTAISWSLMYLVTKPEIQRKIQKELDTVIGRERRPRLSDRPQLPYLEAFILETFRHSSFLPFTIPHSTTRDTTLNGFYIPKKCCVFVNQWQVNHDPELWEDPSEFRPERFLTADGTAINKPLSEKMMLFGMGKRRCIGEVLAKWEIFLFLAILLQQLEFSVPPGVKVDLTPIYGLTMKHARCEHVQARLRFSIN
Sequence of Lysosomal acid glucosylceramidase (Homo sapiens) (P04062 whole entry, looked up): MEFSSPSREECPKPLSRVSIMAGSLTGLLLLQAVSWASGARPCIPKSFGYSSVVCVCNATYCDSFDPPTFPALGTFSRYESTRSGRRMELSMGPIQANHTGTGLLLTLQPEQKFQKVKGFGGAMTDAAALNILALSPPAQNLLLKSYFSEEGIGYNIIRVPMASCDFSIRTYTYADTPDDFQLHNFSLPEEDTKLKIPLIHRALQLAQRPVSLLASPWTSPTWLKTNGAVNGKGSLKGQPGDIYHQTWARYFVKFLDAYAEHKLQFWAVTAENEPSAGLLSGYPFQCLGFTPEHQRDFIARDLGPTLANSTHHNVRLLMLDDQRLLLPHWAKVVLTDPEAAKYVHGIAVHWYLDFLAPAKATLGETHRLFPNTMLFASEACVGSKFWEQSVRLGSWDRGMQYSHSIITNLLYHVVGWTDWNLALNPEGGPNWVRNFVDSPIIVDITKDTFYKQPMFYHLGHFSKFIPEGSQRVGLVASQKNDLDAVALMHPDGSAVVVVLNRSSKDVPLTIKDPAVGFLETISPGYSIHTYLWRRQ
Sequence of Ubiquitin carboxyl-terminal hydrolase 1 (Homo sapiens) (O94782 whole entry, looked up): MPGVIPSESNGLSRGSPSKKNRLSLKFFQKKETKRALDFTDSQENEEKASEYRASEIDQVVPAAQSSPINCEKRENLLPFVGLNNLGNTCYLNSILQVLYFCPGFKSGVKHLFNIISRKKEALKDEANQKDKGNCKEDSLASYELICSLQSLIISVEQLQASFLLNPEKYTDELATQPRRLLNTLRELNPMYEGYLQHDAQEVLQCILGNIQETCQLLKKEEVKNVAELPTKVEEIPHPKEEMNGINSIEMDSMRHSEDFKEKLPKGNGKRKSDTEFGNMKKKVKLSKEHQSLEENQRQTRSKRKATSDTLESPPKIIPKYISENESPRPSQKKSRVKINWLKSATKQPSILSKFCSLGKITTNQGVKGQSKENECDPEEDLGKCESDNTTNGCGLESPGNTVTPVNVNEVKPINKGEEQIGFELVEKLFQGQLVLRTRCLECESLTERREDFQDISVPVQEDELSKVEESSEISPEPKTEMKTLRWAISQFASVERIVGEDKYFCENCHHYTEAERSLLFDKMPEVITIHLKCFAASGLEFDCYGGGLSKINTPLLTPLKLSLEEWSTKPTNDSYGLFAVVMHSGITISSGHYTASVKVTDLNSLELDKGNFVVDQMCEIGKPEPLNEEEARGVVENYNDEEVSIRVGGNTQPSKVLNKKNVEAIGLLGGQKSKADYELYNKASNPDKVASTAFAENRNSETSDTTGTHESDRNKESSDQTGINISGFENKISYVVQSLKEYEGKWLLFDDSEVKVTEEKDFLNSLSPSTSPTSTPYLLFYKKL
Sequence of Glucocorticoid receptor (Homo sapiens) (P04150 whole entry, looked up, the tested form may be a part): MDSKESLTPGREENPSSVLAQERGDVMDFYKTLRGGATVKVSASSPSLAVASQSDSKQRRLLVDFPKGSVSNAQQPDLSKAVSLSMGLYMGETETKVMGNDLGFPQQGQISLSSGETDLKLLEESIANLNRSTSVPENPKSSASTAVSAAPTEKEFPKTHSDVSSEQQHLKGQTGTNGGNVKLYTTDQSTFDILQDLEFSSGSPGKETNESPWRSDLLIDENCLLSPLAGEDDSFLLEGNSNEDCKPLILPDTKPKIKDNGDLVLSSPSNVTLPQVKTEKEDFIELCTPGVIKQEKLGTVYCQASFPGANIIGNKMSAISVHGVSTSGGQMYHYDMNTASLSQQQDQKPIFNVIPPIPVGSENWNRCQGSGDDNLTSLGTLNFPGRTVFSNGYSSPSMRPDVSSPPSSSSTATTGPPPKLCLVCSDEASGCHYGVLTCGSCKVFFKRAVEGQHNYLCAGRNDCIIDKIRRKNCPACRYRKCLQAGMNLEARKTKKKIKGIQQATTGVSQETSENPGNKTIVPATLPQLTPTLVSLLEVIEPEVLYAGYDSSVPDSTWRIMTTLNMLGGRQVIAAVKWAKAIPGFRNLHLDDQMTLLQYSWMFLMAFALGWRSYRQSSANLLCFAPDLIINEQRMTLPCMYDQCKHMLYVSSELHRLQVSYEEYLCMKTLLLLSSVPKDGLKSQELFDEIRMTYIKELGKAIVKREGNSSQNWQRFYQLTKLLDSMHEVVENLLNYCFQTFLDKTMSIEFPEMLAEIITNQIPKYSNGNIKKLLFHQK
Sequence of Cytochrome P450 2D6 (Homo sapiens) (P10635 whole entry, looked up): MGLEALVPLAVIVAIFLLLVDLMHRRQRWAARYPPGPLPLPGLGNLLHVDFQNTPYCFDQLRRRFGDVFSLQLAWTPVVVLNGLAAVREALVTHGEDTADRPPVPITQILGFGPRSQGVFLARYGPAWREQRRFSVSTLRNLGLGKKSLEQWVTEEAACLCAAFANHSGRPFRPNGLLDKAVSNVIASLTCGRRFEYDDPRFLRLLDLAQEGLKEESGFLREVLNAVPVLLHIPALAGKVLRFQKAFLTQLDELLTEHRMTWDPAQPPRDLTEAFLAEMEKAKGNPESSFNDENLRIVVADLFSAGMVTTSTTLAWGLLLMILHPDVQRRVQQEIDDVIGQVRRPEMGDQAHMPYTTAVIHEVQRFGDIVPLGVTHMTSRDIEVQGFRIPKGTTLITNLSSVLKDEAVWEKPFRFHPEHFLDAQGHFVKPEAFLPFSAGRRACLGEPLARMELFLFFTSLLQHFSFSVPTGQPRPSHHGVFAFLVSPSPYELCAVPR
Sequence of Fructose-bisphosphate aldolase A (Oryctolagus cuniculus) (P00883 whole entry, looked up): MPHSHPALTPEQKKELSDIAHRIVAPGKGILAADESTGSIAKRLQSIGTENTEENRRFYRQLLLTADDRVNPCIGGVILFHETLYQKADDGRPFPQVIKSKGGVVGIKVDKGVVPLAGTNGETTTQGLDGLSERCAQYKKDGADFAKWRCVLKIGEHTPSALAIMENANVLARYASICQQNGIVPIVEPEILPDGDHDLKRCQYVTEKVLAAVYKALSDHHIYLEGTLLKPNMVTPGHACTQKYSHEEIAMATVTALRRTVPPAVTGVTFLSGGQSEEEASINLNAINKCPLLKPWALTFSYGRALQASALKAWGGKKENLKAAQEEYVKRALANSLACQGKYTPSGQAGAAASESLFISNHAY
Sequence of Cytochrome P450 2C9 (Homo sapiens) (P11712 whole entry, looked up): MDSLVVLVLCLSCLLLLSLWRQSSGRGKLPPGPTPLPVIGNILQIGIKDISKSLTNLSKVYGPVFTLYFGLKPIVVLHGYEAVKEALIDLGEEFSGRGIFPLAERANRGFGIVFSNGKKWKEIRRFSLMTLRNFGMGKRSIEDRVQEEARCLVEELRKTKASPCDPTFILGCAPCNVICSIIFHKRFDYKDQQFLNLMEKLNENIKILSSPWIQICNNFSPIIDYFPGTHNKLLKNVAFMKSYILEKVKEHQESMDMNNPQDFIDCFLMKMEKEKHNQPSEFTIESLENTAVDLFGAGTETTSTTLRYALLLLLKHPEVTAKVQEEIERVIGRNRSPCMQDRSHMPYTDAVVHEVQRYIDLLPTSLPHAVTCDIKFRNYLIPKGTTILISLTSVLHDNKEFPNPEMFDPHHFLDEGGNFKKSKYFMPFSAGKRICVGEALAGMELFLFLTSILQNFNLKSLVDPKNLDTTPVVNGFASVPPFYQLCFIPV
Sequence of Cytochrome P450 2C19 (Homo sapiens) (P33261 whole entry, looked up): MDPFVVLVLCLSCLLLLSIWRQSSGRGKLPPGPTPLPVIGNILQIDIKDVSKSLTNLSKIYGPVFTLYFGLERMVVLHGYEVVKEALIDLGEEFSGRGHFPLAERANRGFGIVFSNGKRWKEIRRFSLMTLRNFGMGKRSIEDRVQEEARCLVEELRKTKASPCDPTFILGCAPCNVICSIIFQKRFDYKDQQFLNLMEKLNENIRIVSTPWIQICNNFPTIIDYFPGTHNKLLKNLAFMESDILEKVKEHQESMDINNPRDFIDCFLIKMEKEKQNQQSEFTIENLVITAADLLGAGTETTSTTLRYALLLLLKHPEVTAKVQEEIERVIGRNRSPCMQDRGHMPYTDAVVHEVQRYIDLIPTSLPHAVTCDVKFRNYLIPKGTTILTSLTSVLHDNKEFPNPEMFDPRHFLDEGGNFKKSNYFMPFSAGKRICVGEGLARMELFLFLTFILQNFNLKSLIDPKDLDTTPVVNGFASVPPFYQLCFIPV

As for `COc1ccccc1-c1nc(NCc2ccccc2)c2ccccc2n1`, the Potency in assay [1] is more than 11.4 µM; in [3], 0.398 µM (active); in assay [6], more than 46 µM; in [7], more than 46 µM; in assay [9], 3.98 µM (active); in assay [11], 1.58 µM (active). For the same compound, the Potency in assay [14] is 11.2 µM (active). The activity change, negative = inhibition in [2] (setting [21]) is 24%; in [4], -19.4%. The activity, negative = inhibition in assay [5] (setting [21]) was 0.0453%. Also, the Potency entry in assay [8] and in [10] was “inactive” each time. Also, the call in assay [12] and in [13] was inactive.

Turning to `O=[N+]([O-])c1ccc2nc(-c3ccccn3)[nH]c2c1`, in assay [15], the compound was classed as inactive.

`CN(N=O)c1ccc(/C=C\c2ccnc3ccccc23)cc1`: the Potency is more than 11.4 µM in [1], 0.158 µM (active) in assay [3], more than 46 µM in assay [6] and more than 9.22 µM in assay [7]. For the same compound, the figures for the activity change, negative = inhibition in assay [2] (setting [21]) and in assay [4] were -0.154% and 7.28%, respectively. In [5] (setting [21]), the activity, negative = inhibition is -0.754%. The Potency entry in assay [8] is “inactive”.

For the compound `Oc1ccc2ccccc2c1N=Nc1nccs1`, the compound was called inactive in [16] and in assay [17].

Turning to `c1c[nH]c(CN2CCN(Cc3ncc[nH]3)CC2)n1`, the results for the Potency in [1], in assay [6] and in assay [7] were more than 11.4 µM, more than 46 µM and more than 9.22 µM, respectively. Moreover, the activity change, negative = inhibition in assay [2] (setting [21]) was 4.41%; in assay [4] it was -12.2%. The Potency entry in assay [3] and in assay [8] was “inactive” each time. For the same compound, the activity, negative = inhibition in assay [5] (setting [21]) is -5.33%.

For the compound `COc1ccc2cc1Oc1ccc(cc1)C[C@H]1c3cc(c(OC)cc3CCN1C)Oc1c(OC)c(OC)cc3c1[C@@H](C2)N(C)CC3`, the Potency in [1] was more than 11.4 µM; in assay [6] it was > 20.6 µM and > 46 µM; in assay [7], > 20.6 µM and > 46 µM and > 9.22 µM. For the same compound, the activity change, negative = inhibition was -3.56% in assay [2] (at 7.69 µM (top of the series)) and -5.15% in [2] (at 17.2 µM (top of the series)). The Potency entry in assay [3], in assay [8], in assay [18], in [19], in assay [11] and in [20] was “inactive” each time. In addition, in [14], the Potency result is “inactive”. In addition, the results for the activity, negative = inhibition in assay [5] (at 7.69 µM (top of the series)) and in [5] (at 17.2 µM (top of the series)) were -1.58% and -5.25%, respectively.

`NN(CC(=O)O)CC(=O)O`: the Potency in [1] was more than 11.4 µM; in [6], more than 46 µM; in assay [7], more than 9.22 µM. In addition, the activity change, negative = inhibition in assay [2] (setting [21]) is -2.45%; in assay [4], -1.35%. The Potency result in assay [3] and in assay [8] was “inactive” throughout. For the same compound, in assay [5] (setting [21]), the activity, negative = inhibition is -0.699%.

Turning to `Cc1nc2ccccc2nc1-c1ccc(N=[N+]([O-])c2ccc(-c3nc4ccccc4nc3C)cc2)cc1`, the Potency in assay [1] is more than 11.4 µM; in assay [3], 6.31 µM (active); in assay [6] it was more than 46 µM; in assay [7], more than 9.22 µM. The activity change, negative = inhibition in assay [2] (setting [21]) was 6.31%; in assay [4], -3.33%. In addition, the activity, negative = inhibition in assay [5] (setting [21]) is -5.62%. In addition, the Potency entry in [8] was “inactive”.

Regarding `Cc1csc(NC(=O)CN2CCCCCC2)n1`, the compound was called inactive in assay [16].

`Clc1cccc(CN2COc3c(cc(Cl)c4cccnc34)C2)c1`: in assay [15], the compound was called inactive.

With `CN(C)c1ccc(-c2nc(N3CCNCC3)c3ccccc3n2)cc1`, the Potency in [1] was more than 11.4 µM; in [3], 10 µM (active); in assay [6], more than 46 µM; in [7], more than 46 µM. Also, the activity change, negative = inhibition is -12.7% in assay [2] (setting [21]) and 5.32% in assay [4]. Moreover, the activity, negative = inhibition in assay [5] (setting [21]) was 23.9%. Further, the Potency result in [8], in assay [10] and in assay [14] was “inactive” throughout. Moreover, the compound was called inactive in assay [12] and in [13].
